About 8,800 targets were measured; listed, in parts, are those with a hit and a random draw of the rest. About 0.5% of all pairs of compound and target were hits. A number with no mark means an inactive call.
Experiments:
Test in all cases: log2 fold change, soluble protein after heating vs DMSO (PISA); higher = thermal stabilisation; K562 lysate, 10 uM; active = over 0.2 and 3.5 SD of the protein, either way, in both replicates (recomputed)
[1] = compound: C=CC(=O)N1CCC[C@@H](n2nc(-c3ccc(Oc4ccccc4)cc3)c3c(N)ncnc32)C1 [ibrutinib]
Summary of the method: (§1)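 Pellets of K562 cells were dounce-homogenised in PBS pH 7.4 with 1 mM MgCl2, and the crude extract was held at 1 mg/mL protein for a 30 min treatment with 10 μM compound. Aliquots were heated for 3 min over 48°C-58°C and pooled before NP-40 was added to 0.5% at 4°C. The supernatant from 21,000xg for 90 min was quantified by TMTpro 16plex LC-MS/MS with channel sums equalised. Values are reported from duplicates as log-two fold change in thermal stability relative to solvent controls.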

[2] = compound: CC(=O)c1cnc2ccc(-c3cc(Cl)c(O)c(Cl)c3)nc2c1N[C@H]1CC[C@H](CN(C)C)CC1
Summary of the method: as §1

[3] = compound: CC(C)(C)Cn1c(N)nc2ccc(-c3[nH]c(C(C)(C)C)nc3-c3ccc(F)cc3)nc21 [ralimetinib]
Summary of the method: as §1

[4] = compound: CC(C)(O)CC(=O)NCCn1ccc2ncnc(Nc3ccc(Oc4cccc(C(F)(F)F)c4)c(Cl)c3)c21
Summary of the method: as §1

[5] = compound: CC(C)C1=C2N=C(C=C(N2N=C1)NCC3=CC=CC=C3)NCCCCCCN
Summary of the method: as §1

[6] = compound: CC1=C(C(CC(=O)N1)C2=CC=C(C=C2)C(F)(F)F)C(=O)NC3=C(C=C4C(=C3)C=NN4)F
Summary of the method: as §1

[7] = compound: CC1=C(C2=C(C=C1)C(=O)C3=CC=CC=C3N2CCCN)C
Summary of the method: as §1

[8] = compound: CC1=C(C=C(C=C1)NC(=O)C2=CC(=CC=C2)C(C)(C)C#N)NC3=CC4=C(C=C3)N=CN(C4=O)C
Summary of the method: as §1

[9] = compound: CC1=C(C=C(C=C1)NC(=O)C2=CC(=CC=C2)N(C)C)NC(=O)C3=CC=C(C=C3)O
Summary of the method: as §1

[10] = compound: CC1=CC=C(C=C1)SC2=C3C=C(SC3=CN=C2)C(=O)N
Summary of the method: as §1

[11] = compound: CCCS(=O)(=O)Nc1ccc(F)c(C(=O)c2c[nH]c3ncc(-c4ccc(Cl)cc4)cc23)c1F [vemurafenib]
Summary of the method: as §1

[12] = compound: CCCS(=O)(=O)Nc1ccc(F)c(C(=O)c2c[nH]c3ncc(Cl)cc23)c1F
Summary of the method: as §1

[13] = compound: CCN(CCCOc1ccc2c(Nc3cc(CC(=O)Nc4cccc(F)c4)[nH]n3)ncnc2c1)CCOP(=O)(O)O [barasertib]
Summary of the method: as §1

[14] = compound: CC[C@@H]1C(=O)N(C)c2cnc(Nc3ccc(C(=O)NC4CCN(C)CC4)cc3OC)nc2N1C1CCCC1
Summary of the method: as §1

[15] = compound: CC[C@@H]1C(=O)N(C)c2cnc(Nc3ccc(C(=O)N[C@H]4CC[C@H](N5CCN(CC6CC6)CC5)CC4)cc3OC)nc2N1C(C)C [volasertib]
Summary of the method: as §1

[16] = compound: CCn1c(C(=O)N(C2CC2)C2CC2)cc2c3c(ncn3C)c(Nc3cc(C)n(C)n3)nc21
Summary of the method: as §1

[17] = compound: CCn1cc(-c2ccnc3[nH]c(-c4cccc(CN(C)C)c4)cc23)c(-c2ccc(NC(=O)N(C)C)cc2)n1
Summary of the method: as §1

[18] = compound: CN1CCC(CNc2ccc3ncc(-c4cccc(OC(F)(F)F)c4)n3n2)CC1
Summary of the method: as §1

[19] = compound: CN1CCN(CCOc2cc(OC3CCOCC3)c3c(Nc4c(Cl)ccc5c4OCO5)ncnc3c2)CC1 [saracatinib]
Summary of the method: as §1

[20] = compound: CN1CCN(c2nc(C3=C(c4c[nH]c5ccccc45)C(=O)NC3=O)c3ccccc3n2)CC1 [sotrastaurin]
Summary of the method: as §1

UniProt Q9NR50, sequence (Q9NR50 whole entry, looked up): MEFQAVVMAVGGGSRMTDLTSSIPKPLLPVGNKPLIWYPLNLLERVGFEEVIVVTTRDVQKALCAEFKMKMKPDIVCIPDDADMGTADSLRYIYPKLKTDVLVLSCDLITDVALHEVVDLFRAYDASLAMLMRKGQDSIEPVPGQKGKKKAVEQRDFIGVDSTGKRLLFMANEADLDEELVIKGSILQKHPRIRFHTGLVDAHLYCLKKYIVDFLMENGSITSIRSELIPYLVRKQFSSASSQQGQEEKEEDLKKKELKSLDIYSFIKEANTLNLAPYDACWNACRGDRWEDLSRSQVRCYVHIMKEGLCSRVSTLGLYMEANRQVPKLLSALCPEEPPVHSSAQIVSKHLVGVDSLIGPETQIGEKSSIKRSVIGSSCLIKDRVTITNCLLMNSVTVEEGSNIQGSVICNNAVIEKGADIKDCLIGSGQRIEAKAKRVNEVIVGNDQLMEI
UniProt Q7L8L6, sequence (Q7L8L6 whole entry, looked up): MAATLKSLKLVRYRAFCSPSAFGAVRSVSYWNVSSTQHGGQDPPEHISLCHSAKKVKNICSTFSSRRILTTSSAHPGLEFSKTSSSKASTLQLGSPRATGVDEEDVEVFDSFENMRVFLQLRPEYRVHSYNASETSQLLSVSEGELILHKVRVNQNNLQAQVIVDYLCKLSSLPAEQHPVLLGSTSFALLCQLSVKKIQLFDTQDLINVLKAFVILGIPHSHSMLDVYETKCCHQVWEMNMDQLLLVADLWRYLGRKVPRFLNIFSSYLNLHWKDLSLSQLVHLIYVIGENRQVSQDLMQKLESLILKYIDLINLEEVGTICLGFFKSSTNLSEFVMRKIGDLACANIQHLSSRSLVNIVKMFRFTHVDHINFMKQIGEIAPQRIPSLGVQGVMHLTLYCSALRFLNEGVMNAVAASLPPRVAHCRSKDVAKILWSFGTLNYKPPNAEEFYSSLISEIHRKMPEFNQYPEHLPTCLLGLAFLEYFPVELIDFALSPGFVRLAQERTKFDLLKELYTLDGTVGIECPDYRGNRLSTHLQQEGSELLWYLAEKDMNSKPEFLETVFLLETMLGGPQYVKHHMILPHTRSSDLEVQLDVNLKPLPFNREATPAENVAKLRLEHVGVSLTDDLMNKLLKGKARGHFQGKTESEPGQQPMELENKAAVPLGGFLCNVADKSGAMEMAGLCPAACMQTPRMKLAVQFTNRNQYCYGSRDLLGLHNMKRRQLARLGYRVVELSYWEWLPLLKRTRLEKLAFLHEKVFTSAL
UniProt Q8WWZ3, sequence (Q8WWZ3 whole entry, looked up): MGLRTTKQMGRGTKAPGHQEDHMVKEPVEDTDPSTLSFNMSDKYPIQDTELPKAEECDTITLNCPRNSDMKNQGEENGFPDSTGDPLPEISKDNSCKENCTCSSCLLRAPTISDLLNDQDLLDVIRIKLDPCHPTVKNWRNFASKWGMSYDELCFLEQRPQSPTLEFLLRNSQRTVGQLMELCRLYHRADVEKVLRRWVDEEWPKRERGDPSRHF
UniProt P06733, sequence (P06733 whole entry, looked up): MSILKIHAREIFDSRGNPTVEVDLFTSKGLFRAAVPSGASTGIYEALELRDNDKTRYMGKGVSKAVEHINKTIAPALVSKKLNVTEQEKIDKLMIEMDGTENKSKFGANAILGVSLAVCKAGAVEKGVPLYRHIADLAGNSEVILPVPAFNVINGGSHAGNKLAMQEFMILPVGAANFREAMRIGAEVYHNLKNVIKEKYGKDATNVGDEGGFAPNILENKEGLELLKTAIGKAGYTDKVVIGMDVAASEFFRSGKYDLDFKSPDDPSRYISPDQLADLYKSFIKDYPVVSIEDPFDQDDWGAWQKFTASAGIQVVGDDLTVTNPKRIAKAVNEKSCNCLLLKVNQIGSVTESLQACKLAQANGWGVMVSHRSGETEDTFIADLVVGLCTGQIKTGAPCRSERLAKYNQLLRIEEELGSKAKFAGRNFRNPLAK
UniProt Q8TB52, sequence (Q8TB52 whole entry, looked up): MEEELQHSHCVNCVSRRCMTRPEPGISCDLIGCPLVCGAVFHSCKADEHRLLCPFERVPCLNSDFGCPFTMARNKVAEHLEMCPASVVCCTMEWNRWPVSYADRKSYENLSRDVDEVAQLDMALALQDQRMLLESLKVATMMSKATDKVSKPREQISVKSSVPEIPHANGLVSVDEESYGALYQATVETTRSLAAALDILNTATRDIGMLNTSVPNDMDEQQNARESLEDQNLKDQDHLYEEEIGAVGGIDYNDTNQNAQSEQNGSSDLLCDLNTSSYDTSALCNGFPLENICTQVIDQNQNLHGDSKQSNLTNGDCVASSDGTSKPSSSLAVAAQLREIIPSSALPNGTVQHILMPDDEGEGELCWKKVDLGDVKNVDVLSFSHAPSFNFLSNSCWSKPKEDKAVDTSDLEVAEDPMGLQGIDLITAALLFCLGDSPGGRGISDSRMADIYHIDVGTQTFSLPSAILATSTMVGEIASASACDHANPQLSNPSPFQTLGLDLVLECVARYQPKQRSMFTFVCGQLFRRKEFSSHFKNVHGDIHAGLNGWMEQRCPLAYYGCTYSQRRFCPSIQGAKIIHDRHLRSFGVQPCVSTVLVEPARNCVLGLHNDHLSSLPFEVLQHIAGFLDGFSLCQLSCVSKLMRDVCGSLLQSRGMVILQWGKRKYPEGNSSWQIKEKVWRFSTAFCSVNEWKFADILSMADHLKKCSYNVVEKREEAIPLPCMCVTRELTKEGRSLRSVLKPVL
UniProt P51570, sequence (P51570 whole entry, looked up): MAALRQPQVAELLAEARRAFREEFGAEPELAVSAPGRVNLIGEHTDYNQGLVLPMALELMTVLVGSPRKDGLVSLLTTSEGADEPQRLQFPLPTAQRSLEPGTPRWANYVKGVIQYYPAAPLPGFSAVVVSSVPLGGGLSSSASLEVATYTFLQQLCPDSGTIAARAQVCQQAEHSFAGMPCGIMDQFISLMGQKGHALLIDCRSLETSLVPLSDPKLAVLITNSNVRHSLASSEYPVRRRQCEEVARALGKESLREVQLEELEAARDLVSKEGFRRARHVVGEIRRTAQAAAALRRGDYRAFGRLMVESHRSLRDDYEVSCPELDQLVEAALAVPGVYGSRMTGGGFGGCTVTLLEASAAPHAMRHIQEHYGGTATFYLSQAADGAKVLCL

Target	log2 fold change [1]	log2 fold change [2]	log2 fold change [3]	log2 fold change [4]	log2 fold change [5]	log2 fold change [6]	log2 fold change [7]	log2 fold change [8]	log2 fold change [9]	log2 fold change [10]	log2 fold change [11]	log2 fold change [12]	log2 fold change [13]	log2 fold change [14]	log2 fold change [15]	log2 fold change [16]	log2 fold change [17]	log2 fold change [18]	log2 fold change [19]	log2 fold change [20]
EIF2B3 (UniProt Q9NR50)	0.007	0.02	0.011	0.005	0.004	-0.004	-0.007	0.043	0.021	-0.004	0.013	0.021	-0.008	-0.028	-0.02	0.044	0.287 (active)	-0.111	0.005	-0.003
FAU (UniProt E9PR30)	-0.018	0.012	-0.01	-0.018	-0.122	-0.034	-0.015	0.029	-0.003	0.027	-0.009	-0.015	-0.17	0.005	-0.002	0.036	0.33 (active)	-0.076	-0.042	-0.012
ENO1, A0A2R8YEM5	-0.013	0.008	-0.012	-0.016	-0.024	-0.032	0.001	0.012	-0.044	0.014	-0.03	-0.017	-0.056	0.008	0.004	-0.04	-0.44 (active)	0.325 (active)	0.031	-0.011
FASTKD5 (UniProt Q7L8L6)	-0.134	0.056	0.073	0.007	-0.027	0.032	0.006	0.021	0.008	-0.053	-0.003	0.008	-0.047	0.073	-0.065	0.028	0.082	-0.245	0.043	-0.026
FBXO30 (UniProt Q8TB52)	0.022	-0.007	0.057	0.046	-0.009	-0.003	0.013	0.016	0.006	0.016	-0.065	0.02	0.015	-0.026	-0.042	0.009	0.208	-0.115	-0.015	-0.013
GALK1 isoform 2 (UniProt P51570)	0.002	0.032	-0.013	-0.001	-0.006	-0.021	-0.026	0.002	-0.001	0.04	0.024	0.01	0.031	0.003	-0.054	-0.009	0.085	-0.055	-0.011	0.031
ENO1 isoform 2 (UniProt P06733)	-0.043	0.008	0.02	-0.07	0.028	-0.009	-0.013	0.023	-0.002	-0.015	0.02	-0.005	-0.09	0.073	0.004	-0.021	-0.263	0.269 (active)	0.01	0.01
EDARADD (UniProt Q8WWZ3)	0.22	-0.019	-0.003	-0.071	-0.008	-0.007	0.062	0.041	0.017	-0.035	-0.066	0.02	0.255 (active)	-0.023	-0.006	-0.011	-0.14	0.057	0.04	-0.074

Source: the supplement of paper PMC10849652
